Bioassay records (PubChem BioAssay)
In the library only some 1.9% were active in any assay of this set; here they are far more common.
RecA splice inh – blocks M. tuberculosis RecA intein splicing | cell-free RecA intein splicing, fluorescence | inhibition, % (concentration not given with the values) | actives 0.75% (n = 290,000) | AID 2221; in the data active = inhibition above about 30%;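 note: 0% = vehicle wells and 100% = reference inhibitor control wells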
BJeLR viability – BJeLR cell viability loss. BJeLR (HRASV12) viability, CellTiter-Glo ATP luminescence, 48 h. inhibition, % (test concentration not listed). actives 0.17% (n = 300,000). AID 1554; in the data active = inhibition above about 50%
PfHsp40 rescue – rescue of PfHsp40-mediated yeast toxicity | S. cerevisiae expressing PfHsp40, growth rescue, ATP luminescence | growth rescue, % at 12.5 µM | actives 0.68% (n = 340,000) | AID 504582; in the data active = growth rescue above about 28%, passing the limit was not always enough;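 note: yeast W303a lacking pdr1 and pdr3 grown in galactose medium; growth measured after three days at 30 °C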
PriA SSB inh – blocks PriA binding to SSB C-terminal tail; AlphaScreen SSBct-PriA binding, biotinylated peptide; inhibition, % at 33 µM; actives 0.6% (n = 430,000); in the data active = inhibition mostly above about 37%, no sharp cut-off; inactive = mostly below about 20%;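 note: plate controls were negative control peptide for no effect and reference peptide for full effect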
PrPC TRFRET – cell surface PrPC inhibition, primary TR-FRET screen. P04156. TR-FRET read-out. inhibition, % at 13.8 µM. actives 0.43% (n = 370,000). AID 720596; in the data active = inhibition above about 24%; note: 0% = median of the test wells and 100% = reference compound wells
PrP 5UTR inh – inhibition of PrP 5' UTR reporter expression; inhibition, % (concentration not given with the values); cell-based PrP 5' UTR mRNA reporter, plate reader; actives 0.35% (n = 340,000); in the data active = inhibition above about 52%; note: 0 = median of the neutral control wells
Starred values were filed as active, the others as inactive; ? = inconclusive; · = no result shown.

SMILES	RecA splice inh	BJeLR viability	PfHsp40 rescue	PriA SSB inh	PrPC TRFRET	PrP 5UTR inh
CCC(=O)Nc1c2c(nn1-c1ccc(C)cc1C)CSC2	-1	-2	48*	-5	-4	-21
CCN(CC)c1ccc2cc3ccc(N)cc3[n+](-c3ccccc3)c2c1	·	·	·	117*	·	·
COc1ccc(NC(=S)c2ccc3ccccc3n2)cc1	4	-1	0	44*	·	-25
CCOc1cc(/C=C2/C(=N)N3C(=NC2=O)SN=C3S(=O)(=O)C(C)C)ccc1OC(=O)c1ccco1	32*	-7	10	-15	-3	-9
CCCCCCCOC(=O)c1ccc(OC(=O)c2cccnc2)cc1	64*	-1	16	-11	-5	-26
COc1cc(C=NNC(=O)c2cnccn2)cc(OC)c1OC	·	·	·	-5	·	·
ON=C1CCC/C1=C\c1ccco1	·	·	·	-5	·	·
COc1ccccc1CNC(=O)C1CCN(c2cc(-n3ccc4ccccc43)ncn2)CC1	·	·	·	-9	·	·
CS(=O)(=O)n1nc(-c2ccc(Cl)cc2)nc1N	6	5	0	-12	2	-25
O=C(NCC1CC1)Nc1ccccc1F	-2	2	-2	-10	-1	-32
CCCN1C(=O)/C(=C/c2ccc(C)s2)SC1=Nc1ccc(OC)cc1	2	9	-1	6	-5	-1
Cc1ccc2nc(NNC(=O)c3ccc(S(=O)(=O)N4CCc5ccccc5C4)cc3)sc2c1	-2	15	9	95*	17	47
Clc1cccc(Cc2c(-c3ccco3)nc3ccc(Cl)cn23)c1	·	·	·	·	6	·
Cc1ccc2c(c1)=C(c1sc(=S)n(CCS(=O)(=O)O)c1O)C(=O)N=2	·	·	·	-7	·	·
Cc1ccc(NC(=O)C(NC2CCCc3ccccc32)c2ccccc2)c([N+](=O)[O-])c1 (stereo not drawn)	2	-11	1	46*	-3	-9
Oc1ccc(N=Nc2ccc3c(c2)OCCO3)c2cccnc12	-7	17	268*	3	-7	17
O=[N+]([O-])c1cc(F)cc2cccnc12	·	·	·	55*	·	·
COc1cc(CNC(=O)c2cccc(-n3ccc4ccccc43)c2)cc(OC)c1OC	·	·	·	6	·	·
COc1c(O)c(=O)n2c3ccccc3c3ccnc1c32	-1	6	66*	3	-16	-9
Cc1cccc(NC(=S)NN=C2CCCCc3ccccc32)c1	·	·	·	15	·	·
CC1CCC(=NNc2ccc(C(F)(F)F)cc2[N+](=O)[O-])CC1 (stereo not drawn)	2	8	-1	73*	-5	-16
C=CCN1C(=O)/C(=C/c2ccccc2)SC1=Nc1nccs1	·	·	·	7	·	·
CCOCC(=O)Nc1cc(-c2cn3nc(OC)ccc3n2)ccc1F	·	·	·	-11	·	·
Cc1cc(NC(=O)Cc2ccc3c(c2)OCO3)on1	·	·	·	-12	·	·
O=C(CSc1nccn1-c1cccc(Cl)c1)N1CCc2ccccc21	·	·	·	44*	·	·
SMILES	RecA splice inh	BJeLR viability	PfHsp40 rescue	PriA SSB inh	PrPC TRFRET	PrP 5UTR inh
c1ccc(Nc2nc(-c3ccccn3)cs2)nc1	·	·	·	150*	·	·
Cc1cc(C)c2c(c1)c(-c1ccccc1)c(-c1ccccc1)n2C[C@@H](O)CNC1CCCC1	·	·	·	45*	·	·
O=C(C1=C(c2ccccc2)C(=O)c2ccccc2C1=O)c1ccccc1	36*	32	2	11	-4	-18
CC1=CC(=C2C(=O)c3ccccc3C2=O)C=C(C)N1C(C)C	·	·	·	8	·	·
CN(c1ccccc1)c1ncccn1	6	-11	·	-1	9	·
CC(=O)Nc1ccc(CC(=O)NCc2ccnc(-c3cccs3)c2)cc1	·	·	·	-10	·	·
CCOc1ccc([C@H](C2Sc3nc(C)nn3C2=O)N2CCc3ccccc3C2)cc1OC (stereo partly drawn)	·	·	·	-8	·	·
CNC(=O)c1cc(C(=O)c2ccccc2Br)c[nH]1	1	19	-2	-7	2	-9
CCC(=O)Nc1ccc(S(=O)(=O)NCCOc2ccc3c(c2)OCO3)cc1	·	·	·	-1	·	·
CCOC(=O)c1ccc(OS(=O)(=O)c2ccccc2)c(OC)c1	1	12	1	-46	-1	-149
COc1ccc(NC(=O)c2cn(-c3cc(N4CCSCC4)ncn3)cn2)cc1	·	·	·	-15	·	·
COc1ccc(OC)c(NC(=O)CSc2nccn2-c2ccc(F)cc2)c1	·	·	·	54*	·	·
O=C(CSc1ncccn1)Nc1ncc(Cc2cccc([N+](=O)[O-])c2)s1	·	·	·	-4	·	·
Cc1nn2c(-c3ccncc3)nnc2c2ccccc12	0	·	57*	-11	-7	-18
COc1ccc(CCNC(=O)c2nnn(-c3cc(C)cc(C)c3)c2N)cc1OC	-2	-2	?	-8	12	-20
O=C1CC(c2ccc(O)cc2)Oc2cc(O)cc(O)c21 (stereo not drawn)	1	-6	1	-13	1	-20
Cc1nn(C2CCS(=O)(=O)C2)c2nc(-c3ccc(F)cc3)cc(C(=O)N3CCN(C)CC3)c12 (stereo not drawn)	·	·	·	-6	·	·
Cc1c(C2(O)CCCCC2)[nH]c2ccc(C(F)(F)F)cc12	·	·	287*	2	15	-16
COc1ccc(Br)cc1CNc1ccc2[nH]c(=O)[nH]c2c1	-3	10	2	39*	7	-17
Cc1cccc(OCC(=O)Nc2ccc(C(=O)NCc3cccnc3)cc2)c1	1	55*	·	·	·	·
O=C(Cn1cncn1)NN=Cc1cc([N+](=O)[O-])ccc1O	·	·	·	40*	·	·
COc1ccccc1N1C(=O)C(Cl)=C(Nc2ccccc2O)C1=O	21	-5	92*	31	-13	-30
N#CC1C(=N)Cc2ccccc2-c2ccccc21 (stereo not drawn)	·	·	39*	-3	3	-5
O=C(CC(c1ccccc1)c1ccccc1)NCCSc1c[nH]c2ccccc12	·	·	·	13	·	·
COc1ccccc1N1CCN(c2ncnc3scc(-c4ccc(Br)cc4)c23)CC1	·	·	·	-11	·	·
SMILES	RecA splice inh	BJeLR viability	PfHsp40 rescue	PriA SSB inh	PrPC TRFRET	PrP 5UTR inh
CC(=NN1CCN(Cc2ccc(Cl)cc2)CC1)c1ccc([N+](=O)[O-])cc1	·	·	·	44*	·	·
O=C(c1cccs1)N1N=C(c2ccccc2)C[C@H]1c1ccc2nccnc2c1	·	·	·	-1	·	·
Cc1cc(-c2nnc(NC(=O)C3COc4ccccc4O3)o2)n(C)n1 (stereo not drawn)	·	·	·	44*	·	·
Cc1ccc([C@@H]2CC=C(C(=O)O)[C@H](c3ccc(Br)cc3)N2S(=O)(=O)c2ccccc2C)cc1	·	·	318*	5	11	-12
OCCN(Cc1ccccc1)Cc1ncccc1O	·	·	5	-2	5	-3
CC(C)[C@H](CN1CCC[C@H]1CN1C(N)=NC[C@@H]1Cc1ccccc1)N1C[C@@H](Cc2ccccc2)N(CCc2ccc(Cl)c(Cl)c2)C1=N	·	·	35*	24	·	3
Cn1cncc1C#Cc1ccc2cc(CCO)oc(=O)c2c1	·	·	67*	-1	-10	-13
